# High-throughput results: PubChem BioAssay, several laboratories
# BaF3 tox: reduces parental Ba/F3 cell viability, JAK2V617F counter-screen. 220,000 compounds, 1.1% hits. CellTiter-Glo ATP luminescence. inhibition, % at 5.6 µM;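 active = inhibition above a per-campaign cutoff, the mean inhibition of all tested compounds plus 3 SD, cut at about 27% in these data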;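 note: 0% = DMSO wells and 100% = JAK Inhibitor I control wells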
# aSyn 5UTR inh: 5' untranslated region of α-synuclein, MLPCN primary screen | AID 1813 | inhibition, % (tested at 7.5 µM) | alpha-synuclein 5'UTR reporter, inhibitor activity | 300,000 compounds, 0.82% hits; in the data active = inhibition above about 60%;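 note: H4 neuroglioblastoma cells stably carrying SNCA 5'UTR luciferase fusion; 0% = DMSO wells and 100% = positive control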
# KLF5 inhibitor: inhibitors of KLF5 expression. DLD-1 KLF5 promoter-luciferase reporter, luminescence. inhibition, % at 5 µM. AID 1700. 290,000 compounds, 0.23% hits;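 active = inhibition above a per-plate limit of that plate's mean compound inhibition plus 3 SD, cut at about 60% in these data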;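 note: 0% = DMSO wells and 100% = LY294002 at 200 µM; higher means less KLF5 promoter-driven luciferase light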
# APP 5UTR inh: APP translation inhibition. SH-SY5Y APP 5'UTR-luciferase reporter, luminescence. inhibition, % at 2 µM. 190,000 compounds, 0.82% hits. AID 1285;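 active = inhibition above a set limit, derived from the sample mean plus 3 SD, cut at about 45% in these data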
# IEC-6 tox: counter-screen for KLF5 inhibitors: cytotoxicity in IEC-6 cells | 290,000 compounds, 0.78% hits | IEC-6 cytotoxicity, luminescence viability | inhibition, % at 5 µM; in the data active = inhibition above about 22%;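 note: 0% = plate median of test compound wells and 100% = cytotoxic reference compound wells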
# Ba/F3 V617F tox: lowers viability of Ba/F3 cells expressing EpoR and JAK2V617F; AID 1446; inhibition, % at 5.6 µM; ATP luminescence; 220,000 compounds, 1.1% hits;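 active = inhibition above the campaign mean plus 3 SD over all tested compounds, cut at about 24% in these data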;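 note: cytokine-independent growth of Ba/F3 cells driven by EpoR plus mutant JAK2; 0% = DMSO-treated cells and 100% = JAK inhibitor I control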
# An asterisk follows results filed as active; ? = inconclusive; / = no result shown. In the library only some 2.2% were active in any assay of this set; here they are far more common.
SMILES,BaF3 tox,aSyn 5UTR inh,KLF5 inhibitor,APP 5UTR inh,IEC-6 tox,Ba/F3 V617F tox
CCCOc1ccc2[nH]c(C(=O)N/N=C/c3cc(OC)c(OC)c(OC)c3)cc2c1,/,-26.5,-42.5,/,-13.0,/
O=[N+]([O-])c1ccccc1C1Nc2cccc3cccc(c23)N1,100.1*,-27.3,9.9,14.2,11.4,79.0*
Cc1nc(C(C)N(C)Cc2nc(-c3ccc4c(c3)OCO4)no2)c(C)s1 (stereo not given),5.9,-52.6,-54.9,-1.8,-3.3,-2.8
Cc1ccccc1C(=O)NC1CCN(C(=O)Nc2ccc(F)cc2)CC1,/,0.8,16.2,/,8.7,/
O=Cc1cccnc1SCc1ccccc1,/,-39.5,/,/,/,/
FC(F)(F)c1ccc2c(c1)n(Cc1ccccc1)c1[n+]2CCCCC1,34.5*,15.3,-9.3,-5.1,-2.7,22.0
Cc1ccc(-n2c(SCC(=O)N(C)C)nnc2-c2ccco2)cc1,/,3.1,-32.0,/,-2.5,/
Cc1ccc(NC2=C(Cl)C(=O)c3ccccc3C2=O)cc1,4.0,?,-9.3,95.9*,1.8,2.7
COc1cccc(Sc2ccccc2/C=N/NC(N)=O)c1,7.4,16.1,16.0,65.2*,6.7,3.0
CCCSc1ncc(Cl)c(C(=O)Nc2ccc(S(=O)(=O)N3CC(C)OC(C)C3)cc2)n1 (stereo not given),6.1,27.7,-38.5,-2.7,0.5,-2.9
O=C1C=C(c2ccccc2)CC(c2cccs2)C1n1cnc([N+](=O)[O-])c1 (stereo not given),2.9,28.2,-12.1,2.9,8.4,1.0
CCOC(=O)c1sc(NC(=O)c2cccc(S(=O)(=O)N3c4ccccc4CC3C)c2)cc1C (stereo not given),-0.3,79.5*,-45.0,-3.7,0.4,-6.8
CC(=O)Nc1cc(C)nn1-c1nc(C)cc(C)n1,-3.4,5.6,-5.7,18.9,6.6,-5.3
O=c1[nH]c(CN2CCN(S(=O)(=O)c3cccs3)CC2)nc2c(Br)cc(Br)cc12,-1.2,-19.2,-27.3,-13.1,-2.4,-1.8
CCOc1ccc(/C=C2\SC(=S)N(CCCC(=O)NCCCN3CCOCC3)C2=O)cc1,/,84.4*,0.1,/,0.0,/
Cc1cc(C(=O)N/N=C/c2ccc(C)o2)c2ccccc2n1,9.6,65.5*,39.1,72.8*,17.3,21.3
Cc1cccc(OCC(=O)Nc2cc(NC(=O)COc3cccc(C)c3C)cc(C(=O)O)c2)c1C,/,-10.0,-21.4,/,4.5,/
O=C1CCc2cc(NS(=O)(=O)c3ccc(Br)cc3)cc3c2N1CC3,/,5.9,/,/,/,/
O=C(N1CCN(c2ccccn2)CC1)N1c2ccccc2Sc2ccccc21,76.3*,3.0,19.2,94.2*,17.3,70.7*
OCCCNC(=S)Nc1ccc2nc(-c3ccccn3)c(-c3ccccn3)nc2c1,70.6*,0.8,-43.8,0.2,-1.4,84.6*
COc1ccc(/C=C2\SC(=S)N(CCCC(=O)N3CCCCC3CCO)C2=O)cc1 (stereo not given),/,67.9*,-2.5,/,-3.3,/
O=C(COc1ccc(Cl)cc1)NNC(=O)CSc1nncs1,3.0,-11.6,5.2,0.3,0.7,2.1
O=C(Cn1c2[n+](c3ccc(C(F)(F)F)cc31)CCCCC2)c1cccc([N+](=O)[O-])c1,79.8*,-11.8,-26.1,3.6,6.3,1.2
CCOc1ccc(C(=O)Nc2cc(C)ccn2)cc1,8.7,65.5*,44.2,-186.0,12.3,8.1
O=C1NC(=Nc2ccccc2)SC1Cc1cccc(Cl)c1Cl (stereo not given),5.9,5.1,-20.8,5.6,0.4,0.5
SMILES,BaF3 tox,aSyn 5UTR inh,KLF5 inhibitor,APP 5UTR inh,IEC-6 tox,Ba/F3 V617F tox
COc1ccc2nc(C)cc(SCC(=O)N/N=C/c3ccc(O)cc3O)c2c1,15.0,79.8*,22.3,35.7,5.2,6.9
COc1cccc(C2C3=C(N=c4s/c(=C\c5ccccc5O)c(=O)n42)c2ccccc2CC3)c1OC (stereo not given),1.4,20.5,5.2,-8.2,-2.5,2.5
N#Cc1ccc(N2CCc3ccccc3C2)c([N+](=O)[O-])c1,10.6,81.1*,-34.3,0.1,-3.3,3.8
Cc1cc(C)c2c(c1)/C(=N\N=c1\sc3ccccc3n1C)C(=O)N2,39.3*,-106.7,-17.2,/,0.6,1.1
Cc1ccc(C(=O)Nc2cccc(C(F)(F)F)c2)cc1Nc1ncnc2nc[nH]c12,/,77.9*,/,/,/,/
CC(=O)Nc1ccc(S(=O)(=O)Nc2nc3ccccc3nc2-n2ccc(=NC(=O)c3ccc(F)cc3)cc2)cc1,5.2,6.1,-9.6,-2.7,1.8,1.1
Cc1scc(C(=O)N/N=C/c2ccco2)c1C,-1.9,-86.4,-3.4,-71.8,-4.9,-1.0
Cc1ccc(-c2csc(Nc3ccccn3)n2)cc1,/,-27.3,-8.9,/,1.5,/
CN(C)c1ccc(CNc2nc3ccccc3s2)cc1,/,80.2*,63.5*,/,-7.4,/
CCC(C)(C)c1ccc(OCCCC[n+]2ccc(C)cc2)c(C(C)(C)CC)c1,102.9*,25.0,34.9,-21.3,21.4,101.7*
O=C(CCN1C(=O)c2ccccc2S1(=O)=O)Nc1ccc2c(c1)OCCO2,0.0,1.4,-14.2,3.0,-4.2,-0.4
COc1ccccc1NS(=O)(=O)c1cccs1,0.5,24.5,-32.8,-2.8,3.4,-2.6
CCn1cc(C(=O)NCc2ccco2)c(=O)c2cc(S(=O)(=O)N3CC(C)CC(C)C3)ccc21 (stereo not given),10.5,81.9*,-4.2,38.9,10.0,9.8
COC(=O)C1CC(c2ccc(Cl)cc2)=NO1 (stereo not given),5.4,6.8,-12.2,-6.0,-1.3,-1.9
CC(=O)N1CCc2cc(S(=O)(=O)NCCCN3CCN(Cc4ccccc4)CC3)ccc21,5.8,17.0,-18.1,63.3*,-4.0,-0.6
CC1CCc2nc(NC(=O)C3COc4ccccc4O3)sc2C1 (stereo not given),9.7,63.1*,-26.0,-167.8,2.7,1.7
Cc1ccc(/C=C/c2nc3ccccc3s2)s1,2.0,71.4*,-120.5,-98.5,-0.1,-2.3
COc1ccc(C(=O)Nn2c(SCC(=O)NC3CCCC3)nc3ccccc3c2=O)cc1,12.5,-49.6,-82.1,-72.6,6.8,9.2
Cc1ccc(S(=O)(=O)Nc2ccccc2N(C)S(=O)(=O)c2ccc(C)cc2)cc1,/,8.8,/,/,/,/
O=C(COC(=O)C1=COCCO1)NC1CCCCCCC1,4.0,14.0,-3.2,4.5,0.8,-1.8
CCC(C)Nc1nc(N)c([N+](=O)[O-])c(NCc2ccccc2)n1 (stereo not given),/,64.7*,2.2,/,3.7,/
O=C(O)CC(NC(=O)CCC1CCCCC1)c1cc([N+](=O)[O-])ccc1Cl (stereo not given),-0.3,2.9,-18.4,-8.0,2.7,-2.3
O=C(Nc1cccc(Br)c1)c1cc(=O)c2ccccc2o1,/,-28.1,-41.2,/,9.3,/
Cc1nn(CC(=O)Nc2cccc(Cl)c2)c(=O)c2cc(-c3ccccc3)nn12,/,27.7,-22.6,/,-12.9,/
COc1cc(/C=C/c2nc3ccccc3c(=O)[nH]2)ccc1OC(F)F,/,-195.0,-127.4,/,-1.1,/
O=C(c1ccc(CS(=O)c2ccccc2Cl)o1)N1CCOCC1 (stereo not given),/,12.7,-3.1,/,-3.8,/
CC(=O)N(C)c1ccc(OCC(O)Cn2c(C)nc3ccccc32)cc1 (stereo not given),42.3*,1.0,-46.6,4.5,3.9,29.4*
N#CC(C#N)=C1C=CC=CN1/C(=C\c1ccccc1Cl)C(=O)c1ccccc1,1.2,/,-7.4,92.3*,5.6,2.5
COc1cc(/C=C/c2ccc3cccc(O)c3n2)cc(Br)c1OC,/,-81.1,-62.8,/,-0.9,/
COc1ccc(-c2nc(NC(=O)c3n[nH]c(=O)c4ccccc34)sc2C)cc1,8.2,39.6,-18.1,16.0,21.9*,1.9
